According to PubChem BioAssay (NCI):
This is part of a sample that, as a whole, favours compounds with a hit. Of some 83,000 tested, about 20% had one in any assay.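 In brief: 96-well plates, 48 h treatment, single concentration, percent growth endpoint.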 Values without a mark were called inactive. The source made the active and inactive calls. The calls were made as follows: active = growth percent below 10; inactive = the rest.

What was measured:
Assay in all cases: NCI-60 one-dose screen, 48 h (100 = growth as untreated, 0 = no growth, -100 = all killed)
Conditions in all cases: 10 µM unless noted
HCT-15 colon = tested on: HCT-15 colon
HT29 colon = tested on: HT29 colon
SNB-75 CNS = tested on: SNB-75 CNS
SNB-19 CNS = tested on: SNB-19 CNS
U251 CNS = tested on: U251 CNS
PC-3 prostate = tested on: PC-3 prostate
SK-MEL-5 melanoma = tested on: SK-MEL-5 melanoma
UACC-62 melanoma = tested on: UACC-62 melanoma
LOX IMVI melanoma = tested on: LOX IMVI melanoma
SK-MEL-28 melanoma = tested on: SK-MEL-28 melanoma
SK-MEL-2 melanoma = tested on: SK-MEL-2 melanoma
EKVX NSCLC = tested on: EKVX NSCLC
SN12C renal = tested on: SN12C renal
UO-31 renal = tested on: UO-31 renal
TK-10 renal = tested on: TK-10 renal
ACHN renal = tested on: ACHN renal
CAKI-1 renal = tested on: CAKI-1 renal
A498 renal = tested on: A498 renal
CCRF-CEM leukemia = tested on: CCRF-CEM leukemia
MOLT-4 leukemia = tested on: MOLT-4 leukemia

| Structure (SMILES) | growth (HCT-15 colon) | growth (HT29 colon) | growth (SNB-75 CNS) | growth (SNB-19 CNS) | growth (U251 CNS) | growth (PC-3 prostate) | growth (SK-MEL-5 melanoma) | growth (UACC-62 melanoma) | growth (LOX IMVI melanoma) | growth (SK-MEL-28 melanoma) | growth (SK-MEL-2 melanoma) | growth (EKVX NSCLC) | growth (SN12C renal) | growth (UO-31 renal) | growth (TK-10 renal) | growth (ACHN renal) | growth (CAKI-1 renal) | growth (A498 renal) | growth (CCRF-CEM leukemia) | growth (MOLT-4 leukemia) |
| --- | --- | --- | --- | --- | --- | --- | --- | --- | --- | --- | --- | --- | --- | --- | --- | --- | --- | --- | --- | --- |
| C=C(CO)[C@@H]1CC[C@]2(COC3CCCCO3)CC[C@]3(C)[C@H](CC[C@@H]4[C@@]5(C)C=C(C=O)C(=O)C(C)(C)[C@@H]5CC[C@]43C)[C@@H]12 (stereo not given in full) | -90.5% (active) | -83.6% (active) | -51.6% (active) | -83.8% (active) | -88.6% (active) | -82.5% (active) | -95.1% (active) | -76.7% (active) | -88.4% (active) | -71.3% (active) | -57.3% (active) | -82.8% (active) | -67.3% (active) | -96.9% (active) | -96.2% (active) | -100% (active) | -76% (active) | -97.7% (active) | -62.9% (active) | -32.2% (active) |
| C=CCOC(=O)C1=C(C)NC(=O)NC1c1c(Cl)n(C)c2ccccc12 (stereo not given) | 99.8% | 110% | 97.8% | 94% | 96.3% | 89.2% | 102% | 90.3% | 102% | 99.6% | 112% | 98.2% | 96.9% | 80.9% | 102% | 99.7% | 94.3% | 101% | -49.5% (active) |  |
| C=CCn1c(SCC(=O)Nc2ccc(C(=O)/C=C/c3ccc(OC)cc3)cc2)nnc1-c1ccccc1 | 83.4% | 85.3% | 70.6% | 83.9% | 98.1% | 67.1% | 92.2% | 74.5% | 87.2% | 89.4% | 82.4% | 88.4% | 89.2% | 69.4% | 98% | 92.5% | 93.1% | 97.3% | 84.5% | 61.1% |
| C[C@H]1[C@H](C)CC[C@]2(C(=O)O)CC[C@]3(C)C(=CC[C@@H]4[C@@]5(C)C[C@@H](Cc6cn([C@@H]7O[C@H](CO)[C@@H](O)[C@H](O)[C@H]7O)nn6)[C@H](O)C(C)(C)[C@@H]5CC[C@]43C)[C@H]12 | 102% | 98.4% | 88% | 98.8% | 92.9% | 89.8% | 94.2% | 98.4% | 99% | 101% | 99.9% | 96.8% | 97.1% | 91.8% | 89.2% | 99.2% | 97.2% | 80.7% | 99.3% |  |
| COCCCOc1cc(C[C@@H](C[C@H](N)[C@@H](O)C[C@H](C(=O)NCC(C)(C)C(N)=O)C(C)C)C(C)C)ccc1OC | 111% | 106% | 88.4% | 106% | 98.7% | 90.7% | 106% | 102% | 95% | 104% | 104% | 92.6% | 104% | 84.4% | 109% | 101% | 89.2% | 103% | 110% |  |
| COc1ccc(Nc2ncc(C(N)=O)c(NCCCNC(=O)C3CCC3)n2)cc1 | 82.1% | 70.7% | 49.7% | 75.5% | 56.3% | 62.8% | 88.3% | 77.8% | 73.1% | 94.2% | 51.8% | 96.2% | 30.9% | 2.37% (active) | 34.4% | 44.9% | 34.7% | 105% | 43.7% |  |
| CN1CCCc2cc(/C=C3/SC(=S)N(CCc4ccc(O)cc4)C3=O)ccc21 | 56.7% | 86.3% | 74.1% | 92.9% | 94.4% | 67.5% | 92% | 71.9% | 77.3% | 88.5% | 98% | 93.7% | 77.3% | 52.4% | 114% | 87.3% | 58.8% | 73.5% | 14.8% |  |
| CC[C@]12C=CCN3CC[C@@]4(c5ccc(OC)cc5N(C)[C@H]4[C@@](O)(C(=O)OC)[C@@H]1OC(=O)CCCN1CCOCC1)[C@@H]32 | 110% | 110% | 91.5% | 101% | 101% | 105% | 103% | 97.6% | 110% | 109% | 109% | 111% | 105% | 94.1% | 99.8% | 110% | 94.2% | 113% | 107% | 102% |
